Assay results reported in PubChem BioAssay AID651813 (National Center for Advancing Translational Sciences (NCATS), 2012).
Out of some 2,100 compounds screened, about 1,100 (52%) were called active. Inconclusive results (about 27%) are left out. Calls follow the shape of the dose curve; as a rule, active = well fitted inhibition curve with a large enough effect; inconclusive = small, poorly fitted or top-dose-only effect; inactive = no such curve, though single readings can be large or run the other way. So high a share suggests a set chosen from earlier hits. The list shows a part of the results.
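Also: hits raise yellow fluorescence by blocking Vif-driven A3G-eYFP degradation; nearly all actives have a fitted effect of over 70% in size.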
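For max response in this document: max response given as percent of control signal.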
Potency is read from the fitted curve at half-maximal effect.

The molecules below were run against DNA dC->dU-editing enzyme APOBEC-3G (Homo sapiens) (UniProt Q9HC16) (assay: qHTS for inhibitors of Vif-A3G interactions: Cherry picks counterscreen). Conditions: HeLa A3G-eYFP + Vif (tagged APOBEC3G with the HIV-1 protein that degrades it), eYFP fluorescence, 24 h.
DNA dC->dU-editing enzyme APOBEC-3G (Homo sapiens), sequence (Q9HC16 whole entry, looked up): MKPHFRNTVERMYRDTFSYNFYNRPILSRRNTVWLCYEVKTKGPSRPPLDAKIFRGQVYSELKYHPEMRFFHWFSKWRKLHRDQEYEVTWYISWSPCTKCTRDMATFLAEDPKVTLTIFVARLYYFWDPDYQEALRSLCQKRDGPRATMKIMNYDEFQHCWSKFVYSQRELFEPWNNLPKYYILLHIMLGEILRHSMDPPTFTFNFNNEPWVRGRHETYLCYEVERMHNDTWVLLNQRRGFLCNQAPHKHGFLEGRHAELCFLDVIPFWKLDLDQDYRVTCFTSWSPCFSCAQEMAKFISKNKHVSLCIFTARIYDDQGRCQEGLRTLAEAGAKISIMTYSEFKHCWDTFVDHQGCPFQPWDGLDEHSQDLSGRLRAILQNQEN
Text: The recent discovery and characterization of host restriction factors, which provide a potent defense to invading retroviruses, has provided new targets for antiviral drug development. APOBEC3G (A3G) and APOBEC3F (A3F) are potent cytidine deaminases that block HIV-1 replication; HIV-1 expresses the Vif protein, which counteracts A3G and A3F by binding to them and inducing their proteasomal degradation. The Vif-A3G and Vif-A3F interactions provide two potential targets for development of small molecules which can interfere with the ability of Vif to degrade A3G or A3F. […] To identify inhibitors that can interfere with Vif mediated degradation of A3G and A3F, we have developed Hela cell lines that stably express A3G or A3F tagged with eYFP at the C-terminal end (A3G-eYFP or A3F-eYFP, respectively) and Vif. In the absence of an inhibitor, Vif induces degradation of A3G-eYFP and A3F-eYFP, and the cells are not fluorescent. In the presence of an inhibitor, it is expected that Vif will be unable to degrade A3G-eYFP and/or A3F-eYFP, resulting in an increase in yellow fluorescence. In this counterscreen assay, Vif A3G was screened against the cherry picks ordered from the MLSMR. NIH Chemical Genomics Center [NCGC] NIH Molecular Libraries Probe Centers Network [MLPCN] MLPCN Grant: MH093245 Assay Submitter (PI): Vinay Pathak, National Cancer Institute
A3G-Vif cells were harvested from T225 flask and resuspended in phenol free OPTI-MEM medium with 5% FBS. Then 5 uL of 140,000 cells/mL resuspended cells was dispensed into each well of low base Aurora COC 1,536-well plates (black walled, clear bottom) using a Multidrop Combi dispenser. After overnight culture at 37 deg C with 5% CO2, a total of 23 nL of compounds at 5 selected concentrations from the NPC or positive control (2 mM stock of MG132) in DMSO was transferred to each well of the assay plate using a pintool (Kalypsys, San Diego, CA), and the plates were further incubated at 37 deg C with 5% CO2 for 24 hours. After that, the plates were measured on Acumen Explorer (TTP Lab Tech). The fluorescence was detected by 488 nm/Ex and […].
`CCN(CC)c1ccc(N=Cc2c(O)n(Cc3ccccc3)c(=O)[nH]c2=O)cc1` was tested, and the Potency was 13 µM (active).
With `Cc1cccc(CN2CCCC(C(=O)c3cccc(OC(C)C)c3)C2)n1` (configuration not stated) the max response was 2.93% (inactive).
For `CN1C(=O)C(=Cc2ccc(N3CCCCC3)o2)C(=O)N(C)C1=S`, the Potency was 2.91 µM (active).
For `Nc1ccc2c3c(cccc13)-c1ccccc1-2`, the Potency was 2.31 µM (active).
With `O=c1nc(/C=C/c2ccc(Cl)cc2Cl)cc(C(F)(F)F)[nH]1` the Potency was 17.7 µM (active).
In the case of `CC(C)c1ccc(N2C(=O)NC(=O)/C(=C\C=C\c3ccco3)C2=O)cc1`, the Potency is reported as 14 µM (active).
For `O=Cc1c(C(=O)O)n(Cc2ccc(Cl)cc2)c2ccccc12`, the Potency was 3.66 µM (active).
With `Cc1cc(/C=C2\C(=O)NC(=O)N(c3ccc(Br)cc3)C2=O)c(C)n1C` the max response was 8.75% (inactive).
For `CCN1C(=O)/C(=C/c2ccc(N(CC)CC)cc2OC)C(=O)NC1=S`, the Potency was 18.4 µM (active).
For `Cc1cccc(-n2c(/C=C/c3c(C)[nH]c4ccccc34)nc3ccccc3c2=O)c1`, the Potency was 18.4 µM (active).
In the case of `Cc1nn(Cc2ccccc2)c(C)c1C(=O)OCC(=O)Nc1ccccc1SCC#N`, the Potency is reported as 15.8 µM (active).
In the case of `COc1ccc(-n2cnc3cc(C(=O)N4CCC5(CC4)OCCO5)ccc32)cc1`, the Potency is reported as 9.94 µM (active).
With `CCN(CC)c1ccc2c(cc1=O)[C@@H](NC)CCc1cc(OC)c(OC)c(OC)c1-2` the Potency was 2.5 µM (active).
For `CCCCNC(=O)/C(C#N)=c1\s/c(=C\c2ccccc2OC(F)F)c(=O)n1CCCOC`, the Potency was 18.4 µM (active).
`COc1ccc2nc(NC(=O)c3nc(S(=O)(=O)Cc4cccc(C)c4)ncc3Cl)sc2c1` was tested, and the max response was 58.8% (inactive).
For `NC(=Nc1ccccc1)NN=Cc1c[nH]c2ccccc12`, the Potency was 2.23 µM (active).
`Cc1ccccc1-n1c(O)c(/C=C/C=Nc2ccccc2)c(=O)[nH]c1=O` was tested, and the max response was 55.1% (inactive).
With `CN1CCN(c2ccc(/C=C3\C(=O)NC(=S)N(c4cccc(Br)c4)C3=O)o2)CC1` the Potency was 16.4 µM (active).
In the case of `CN1C(=O)C(=Cc2ccc(N3CCOCC3)o2)C(=O)N(C)C1=O`, the Potency is reported as 23.1 µM (active).
With `CN1C(=O)C(=Cc2ccc(N3CCOCC3)o2)C(=O)N(C)C1=S` the Potency was 20.6 µM (active).
`O=c1[nH]c(CN2CC=C(c3ccccc3)CC2)nc2scc(-c3ccccc3)c12` was tested, and the Potency was 8.2 µM (active).
In the case of `ClCCN(CCCl)c1ccc(C=Cc2ccncn2)cc1`, the max response is reported as -8.89% (inactive).
In the case of `Cc1ccccc1-n1c(/C=C/c2ccc(N(C)C)cc2)nc2ccccc2c1=O`, the Potency is reported as 1.46 µM (active).
`CN1/C(=C\C=C2C(=O)NC(=O)NC2=O)C(C)(C)c2ccccc21` was tested, and the Potency was 2.91 µM (active).
`Cc1cc(N2CCCC2)ccc1C=C(C#N)C#N` was tested, and the Potency was 11.6 µM (active).
With `O=C1NC(=O)N(c2ccc3c(c2)OCO3)C(=O)/C1=C\c1ccc(N2CCCCC2)o1` the Potency was 20.6 µM (active).
With `CC1=CC(=Cc2sc3ccccc3[n+]2C)C=C(C)O1` the Potency was 20.6 µM (active).
For `O=c1c2ccccc2nc(/C=C/c2ccc([N+](=O)[O-])o2)n1-c1ccc(O)cc1`, the Potency was 8.86 µM (active).
In the case of `CC(=O)O[C@@]12CO[C@@H]1C[C@H](OC1OCC(O)C(O)C1O)[C@@]1(C)C(=O)[C@H](O)C3=C(C)[C@@H](OC(=O)[C@H](O)[C@@H](NC(=O)c4ccccc4)c4ccccc4)C[C@@](O)([C@@H](OC(=O)c4ccccc4)C12)C3(C)C` (some centres not stated), the Potency is reported as 1.25 µM (active).
For `CCCCn1c(O)c(C(=O)/C=C/c2c[nH]c3ccccc23)c(=O)[nH]c1=O`, the Potency was 4.44 µM (active).
For `O=C1NC(=O)N(c2ccc3c(c2)OCO3)C(=O)/C1=C/c1ccc(N2CCCCC2)o1`, the Potency was 23.1 µM (active).
`CN(C)c1ccc(C(=O)c2ccc(N(C)C)cc2)cc1` was tested, and the Potency was 1.58 µM (active).
For `CCN(CC)c1ccc(N=Cc2c(O)n(CCC3=CCCCC3)c(=O)[nH]c2=O)cc1`, the Potency was 23.1 µM (active).
For `COc1ccc(-n2c(/C=C/c3ccc(O)c(OC)c3)nc3ccccc3c2=O)cc1`, the Potency was 23.1 µM (active).
For `C=C1C(=O)OC2C1CCC(C)C1(O)C=CC(=O)C21C` (configuration not stated), the Potency was 8.86 µM (active).
With `COc1cccc(C2=CC(c3cc(Br)ccc3F)n3nnnc3N2)c1` (configuration not stated) the Potency was 1.84 µM (active).
In the case of `CCN(CC)c1ccc(/C=C2\C(=O)NC(=S)N(c3ccc(OC)cc3OC)C2=O)o1`, the Potency is reported as 18.4 µM (active).
`COc1cc2c(cc1O)[C@@H]1Cc3ccc(OC)c(O)c3CN1CC2` was tested, and the Potency was 12.5 µM (active).
In the case of `Cc1cccc(-n2c(O)c(/C=C/C=Nc3ccccc3)c(=O)[nH]c2=O)c1`, the max response is reported as 59.1% (inactive).
In the case of `Cc1c(Cl)cccc1NC(=O)c1oc2ccc(S(=O)(=O)N3CCC4(CC3)OCCO4)cc2c1C`, the Potency is reported as 7.31 µM (active).
For `CCN(CC)c1ccc(C=C2C(=O)N(C)C(=S)N(C)C2=O)o1`, the Potency was 6.27 µM (active).
With `CC(C)c1ccc(N2C(=O)NC(=O)/C(=C/C=C/c3ccco3)C2=O)cc1` the Potency was 14 µM (active).
In the case of `CCN(CC)c1ccc(/C=C2\C(=O)NC(=S)N(C)C2=O)o1`, the Potency is reported as 14 µM (active).
With `CCS(=O)(=O)N1N=C(c2cccc(NS(C)(=O)=O)c2)CC1c1ccccc1` (configuration not stated) the Potency was 20.6 µM (active).
In the case of `Cc1cccc(-n2c(/C=C/c3ccc([N+](=O)[O-])o3)nc3ccccc3c2=O)c1`, the Potency is reported as 5.17 µM (active).
With `CC(=O)Nc1cccc(-c2ccnc3c2CC(C(=O)NCc2ccco2)O3)c1` (configuration not stated) the Potency was 6.27 µM (active).
`O=C(Cc1ccccc1)c1ccccn1` was tested, and the Potency was 12.5 µM (active).
For `Cc1ccc(CNC(=O)c2ccccc2NC(=O)c2nsc3ccccc23)cc1`, the Potency was 23.1 µM (active).
For `COc1ccc(-c2ccc(OC)c(OC)c2OC)cc1`, the Potency was 3.96 µM (active).
`O=C1NC(=S)SC1=Cc1ccc(N(CCCl)CCCl)cc1` was tested, and the Potency was 15.8 µM (active).
In the case of `CC(=O)OC1C2(CC3N4C(=O)C5(CO)SSC4(CC31O)C(=O)N5C)OC(C)C(C)(C)C2=O` (configuration not stated), the Potency is reported as 12.5 µM (active).
`Cc1cc(N(CCCl)CCCl)ccc1C=Cc1ccncn1` was tested, and the Potency was 20.6 µM (active).
`CN1C(=O)/C(=C\c2ccc(N3CCCCC3)o2)C(=O)NC1=S` was tested, and the Potency was 17.7 µM (active).
In the case of `COc1cc(C2C(C#N)=C(N)Oc3cc(O)ccc32)cc(OC)c1OC` (configuration not stated), the Potency is reported as 1.77 µM (active).
For `N#CC1=C(N)Oc2c(c(=O)sc3ccccc23)C1c1cccnc1` (configuration not stated), the Potency was 5.59 µM (active).
In the case of `C=CCn1c(O)c(C(C)=Nc2ccc(N(CC)CC)cc2)c(=O)[nH]c1=O`, the Potency is reported as 9.94 µM (active).
For `CN1C(=O)/C(=C/c2ccc(N3CCCCCC3)o2)C(=O)NC1=S`, the Potency was 15.8 µM (active).
